Assay outcomes as filed in PubChem.
Most compounds without a hit are left out; they make up all but 7.3% or so of the library.
FMDV inh = High Throughput Screening for Foot and Mouth Disease Virus Antivirals. AID 1159524, 2015. Potency, µM (top dose mostly 57.9 µM), inactives show at the highest dose activity change, negative = inhibition, actives largely listed as inhibitors. 1.2% of 410,000 active. FMDV antiviral cell-based qHTS; calls by dose curve; tested in HEK293T cells; further: read-out not given here; potency means the concentration at half of the fitted maximal effect; nearly all actives have a fitted effect of over 45% in size
VACV Venus inh = qHTS for Stage-Specific Inhibitors of Vaccinia Orthopoxvirus: Venus Reporter Primary qHTS. Vaccinia virus Venus reporter expression, fluorescence. 0.46% of 330,000 active. Potency, µM (series often up to 36.5 µM), for inactives: at the highest dose activity change, negative = inhibition, usual class: inhibitors; calls by dose curve; tested in A549 cells; further: potency means the concentration at half of the fitted maximal effect; nearly all actives have a fitted effect of over 30% in size
HCV inhibitor = qHTS Assay for Inhibitors of Hepatitis C Virus (HCV) | AID 651820, 2012 | Huh7.5.1 HCVcc-Cre infection, luciferase reporter, 44 h | 3.4% of 340,000 active | Potency, µM (doses to about 41.8 µM), inactives show top-dose activity change, negative = inhibition, most hits filed as inhibitors; active means well fitted inhibition curve with a large enough effect; inconclusive means small, poorly fitted or top-dose-only effect, or another doubt; inactive means no such curve, though single readings can be large or run the other way; further: potency means the concentration at half of the fitted maximal effect
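1,000 cells/well; 4 h culture; + compound; + HCVcc-Cre (~0.5 moi); 44 h; luciferase substrate, RT 15 min; read 15 sec.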
HCMV inh = qHTS Assay for inhibitors of the human cytomegalovirus (HCMV); HFF cells, HCMV-luciferase reporter, 72 h; active compounds read low; activity change, negative = inhibition, % at 57.5 µM; 4.5% of 410,000 active; AID 1259415, 2018; in the data active means activity change below about -60%; inconclusive means no clear call, values can overlap the other calls; inactive means above about -39%
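HFF cells seeded 16 h at 37C, treated with compounds, infected with luciferase-reporter HCMV at MOI 1 PFU/cell; luciferase read at 72 h post infection, normalized to buffer-only and Salinomycin controls.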
Vaccinia mCherry = qHTS for Stage-Specific Inhibitors of Vaccinia Orthopoxvirus: mCherry Reporter Primary qHTS; Vaccinia virus mCherry reporter infection, fluorescence; Potency, µM (highest dose often 36.5 µM), without a hit: at the top dose activity change, negative = inhibition, actives largely listed as inhibitors; 0.63% of 310,000 active; calls by dose curve; tested in A549 cells; further: potency means the concentration at half of the fitted maximal effect; nearly all actives have a fitted effect of over 35% in size
* = called active by the depositor; i = inactive; ? = inconclusive; / = no result shown; + = active, no number; ! = not active in a repeat; [ ] = another dose, or the depositor's remark. On the % scale 0 is the no-effect control and ±100 the full control effect.

SMILES | FMDV inh | VACV Venus inh | HCV inhibitor | HCMV inh | Vaccinia mCherry
CCOC(=O)c1sc2nc(CC(=O)OC)nc(NCc3ccc(Cl)cc3)c2c1C | -29% | / | 5.6µM* | -107* | /
COc1ccc2nc(NN=Cc3cccc(C)n3)cc(C)c2c1 | / | / | / | -21 | /
COc1ccc(C/C(N)=N/OC(=O)c2ccc(Cl)cc2)cc1 | 7% | -4% | -1% | ? | i
CCOC(=O)c1cc(-c2ccccc2)n(CCC(=O)NCCc2ccccc2)c1C | -10% | 0% | / | -35 | -16%
COc1ccc(-c2cc(C)no2)cc1S(=O)(=O)N1CCN(c2cccc(C)c2)C(C)C1 (configuration not stated) | ? | ? | 10µM* | -74* | ?
COc1ccc(/C=N/Nc2nncc3ccccc23)cc1 | 3.5µM* | -7% | ? | 98 | -4%
Oc1ccc(CNc2ccccc2F)c2cccnc12 | -21% | 10µM* | 11µM* | -89* | 10µM*
Cc1ccc2c(=O)cc(C(=O)Nc3sc4c(c3C(=O)NCC3CCCO3)CCCC4)oc2c1C (configuration not stated) | 3% | -2% | / | 16 | 3%
COc1ccccc1CNC(=O)C1CCC(CNS(=O)(=O)c2ccc3c(c2)CCCC(=O)N3)CC1 (configuration not stated) | -16% | 2% | / | 20 | -3%
CC(C)C[C@H](NC(=O)c1nc[nH]c1C(=O)NCC(=O)OC(C)(C)C)C(=O)OC(C)(C)C | -18% | -10% | -10%[8.37 µM] | -6 | -11%
Cc1ccc(N=Nc2ccc3ccccc3c2O)cc1 | 7.9µM* | 5% | -1% | ? | -8%
Cc1nn(Cc2ccc(Cl)c(Cl)c2)c(C)c1NC(=O)c1noc2c1CCc1ccccc1-2 | ? | -16% | / | -39 | ?
O=C(Nc1nnc([C@@H]2C[C@H](O)[C@@H](CO)O2)s1)c1cccc(OC(F)(F)F)c1 | 9% | -12% | / | -84* | 34%
Cc1ccc(NC(=O)c2ccc(CSc3nnnn3C)cc2)cc1 | -3% | -2% | ? | 41 | -9%
N#Cc1cccc(NC(=O)COC(=O)Cn2nc(-c3ccccc3)oc2=O)c1 | -11% | / | 17% | -65* | /
Cc1nc2sc(C(c3ccco3)N3CCN(c4ccccc4)CC3)c(O)n2n1 (configuration not stated) | -11% | -20% | 11% | -100* | -20%
COc1ccc(-c2cc(NC=O)c3ncc(-c4cc(OC)c(OC)c(OC)c4)n3c2)cc1 | -15% | ? | / | -81* | ?
CCCCNc1c(-c2ccc(OC)c(SC(C)CC)c2)nc2ccc(C)cn12 (configuration not stated) | 32µM* | -16% | ? | -63*! | ?
Cc1ccc(NC(=O)c2ccc(=O)n(Cc3ccccc3C)c2)c(C)c1 | 8% | -8% | / | -38 | -7%
COc1cccc2cc(-c3cc(=O)oc4ccc(OC(=O)N(C)C)cc34)oc12 | -28% | -3% | 11µM* | -19 | i
COc1ccc(Br)cc1S(=O)(=O)N1CCN=C1c1ccccc1 | 23% | -22% | -18% | 29 | -11%
CC(C)NC(=S)NC(=O)c1ccc(-c2ccccc2)cc1 | -25% | -16% | 14µM* | -81* | -24%
Cc1ccc2c(c1)c(=O)c(S(=O)(=O)c1ccc(C)c(C)c1)cn2CC(=O)Nc1ccccc1 | 4% | -22% | / | 15 | -25%
O=C(CN1C(=O)COc2ccc(S(=O)(=O)NC3CCCC3)cc21)Nc1ccc(Cl)cc1 | 38% | -12% | / | 31 | -14%
COc1cccc(-c2cc(NC=O)c3ncc(-c4ccc(OC)c(OC)c4)n3c2)c1 | -27% | ? | / | 221 | ?
SMILES | FMDV inh | VACV Venus inh | HCV inhibitor | HCMV inh | Vaccinia mCherry
CC(Cc1ccccc1Sc1ccccc1)N(C)C (configuration not stated) | -19% | -17% | 10% | -63* | -11%
CC1CCN(C(=O)COc2ccc(Nc3ccccc3)cc2)CC1 | -12% | 6% | -7% | -74* | -2%
O=c1c2cc(NC(=S)NCCN3CCCCCC3)ccc2nc2n1CCCCC2 | -22% | -3% | ? | 0 | -11%
CN1/C(=C\C(=O)c2cncc(Br)c2)C(C)(C)c2ccccc21 | ? | 28% | ? | -73* | -14%
Cn1ncc2c(Nc3ccc(Cl)cc3)ncnc21 | 56% | / | 11% | + | /
Cc1cccc(N2CC(c3nc4ccccc4n3CCC3CCCCC3)CC2=O)c1 (configuration not stated) | -36% | -29% | / | 6 | -10%
Cc1ccc(-c2c(C(=O)NCCc3ccccc3)oc(=O)c3ccccc23)cc1 | -23% | -6%[7.34 µM] | / | 65 | -11%[7.34 µM]
COc1ccc(Nc2cc(Nc3ccc(OC)cc3)ncn2)cc1 | 14% | -9% | 16% | -37 | 3%
COc1ccc(CCNc2c3ccccc3nc3ccccc23)cc1OC | -20% | -7%[7.34 µM] | ? | -102* | -11%[7.34 µM]
COc1cccc(Nc2ncnc3ccc(Br)cc23)c1 | 0% | ? | / | ? | -23%
CCCC1=Nc2cc(C(=O)NCCCOC(C)C)ccc2Sc2ccccc21 | -16% | / | ? | ? | /
COc1ccc(-c2nc3cc(C)ccn3c2NCC2CCCO2)cc1OC (configuration not stated) | -7% | -4% | 13% | 30 | i
N#Cc1cccc(NC(=O)COc2ccc(-n3ccnc3)cc2)c1 | 28µM* | / | ? | -26 | /
CCCCNc1c(-c2ccc(SC(C)CC)cc2)nc2ccccn12 (configuration not stated) | ? | ? | 22µM* | 3 | -31%
NS(=O)(=O)c1ccc(CNC(=S)Nc2ccc(Cl)c(Cl)c2)cc1 | -7% | -13% | -4% | -74* | i
CCOc1ccccc1CN1CCNC(=O)C1CC(=O)NC1CCCCCCC1 (configuration not stated) | 11% | -14% | 7% | -62* | -14%
O=C(Cn1c(=O)oc2cc(S(=O)(=O)N3CCCCC3)ccc21)NCc1ccc(F)cc1 | 0% | -20% | / | -12 | -26%
C=C1C(=O)[C@]23C[C@H]1CC[C@H]2[C@]1(C)[C@@H](O)CC[C@@](C)(C(=O)O)[C@H]1C[C@@H]3O | 40µM* | -29% | / | -6 | ?
COc1nc(NCCc2ccc(OC)c(OC)c2)nc(OC)n1 | -18% | -17% | -18% | -99* | /
COc1ccc(OCC(=O)N/N=C(\C)c2ccc(-n3ccnc3)cc2)cc1 | -8% | -3% | 26% | 6 | -17%
CCn1c(=O)n(CC2CCC(C(=O)NC(C)C)CC2)c(=O)c2sccc21 (configuration not stated) | -5% | -10% | / | 2 | -6%
OCc1ccccc1SSc1ccccc1CO | -25% | -2%[7.34 µM] | -10% | -98* | i[7.34 µM]
COc1ccc(-c2cccc(NS(=O)(=O)c3ccc(C)s3)c2)nn1 | 29% | -8% | / | -7 | -17%
CCC(Cc1ccccc1)NCc1c(C(=O)O)c(C)n(Cc2ccccc2)c1C (configuration not stated) | -8% | -15% | -12% | -74* | -11%
COCCn1c(SCC(=O)c2ccc(F)cc2)nc2cc(C(=O)NC3CCCC3)ccc2c1=O | 0% | 4% | / | 5 | 0%
O=C(NCCC1=CCCCC1)c1coc(=O)c(Br)c1 | -25% | -12% | ? | -103* | i
Cc1nc(NCCc2ccc(S(N)(=O)=O)cc2)c2c(C)c(C)sc2n1 | 22µM* | ? | 1µM* | -88* | ?
